Measured values reported in the supplement of paper PMC11732987, “Enantioselective OTUD7B fragment discovery through chemoproteomics screening and high-throughput optimisation” (Communications Chemistry, 2025).

What was measured:
Experiment in all cases: log2 ratio of Biotin-Ahx-Ub-VS probe labelling (compound/DMSO); higher = less target engagement, active = hit call of the paper (q ≤ 0.05, log2 ratio ≤ -1)
Details in all cases: treatment time: 3 h
[1] = compound: ClCC(=O)N[C@H]1CCCc2ccccc12
Method in brief: (§1)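 Values are average ratios of compound to vehicle from an unpaired t-test, limited to proteins with at least two unique peptides. HEK293T lysate (495 µg per sample, in Tris/CHAPS/IGEPAL buffer with protease inhibitors) was exposed in triplicate to a concentration series of compound or to vehicle for 3 h, then to Biotin-Ahx-Ub-VS at 0.5 µM final for 1 h. Labelled deubiquitinases were enriched on NeutrAvidin, digested with LysC and trypsin, and analysed by diaPASEF LC-MS/MS. Ratios are given on a log2 scale from Spectronaut label-free protein quantities normalised to the global median.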

[2] = compound: CCC1N(CCc2cc(OC)c(Cl)cc12)C(=O)CCl
Method in brief: (§2)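 DUBs in HEK293T lysate were labelled with Biotin-Ahx-Ub-VS (0.5 µM final, 1 h) after a 3 h treatment with compound at 50 or 200 µM or with DMSO, done in triplicate on 495 µg of lysate per sample. NeutrAvidin-enriched proteins were digested with LysC and trypsin and run by diaPASEF LC-MS/MS. Median-normalised label-free quantities gave average base-two log ratios of compound to DMSO by unpaired t-test, restricted to proteins with at least 2 unique peptides.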

[3] = compound: CCCC1N(CCc2cc(OC)c(OC)cc12)C(=O)CCl
Method in brief: as §2

[4] = compound: CN(Cc1cccc(Br)c1)C(=O)CCl
Method in brief: as §2

[5] = compound: CN(Cc1cccc(OCc2ccccc2C)c1)C(=O)CCl
Method in brief: as §2

[6] = compound: CN(Cc1ccccc1)C(=O)CCl
Method in brief: as §2

[7] = compound: COc1ccc(CN(C)C(=O)CCl)cc1
Method in brief: as §2

[8] = compound: COc1cccc(CN(CCCc2ccccc2)C(=O)CCl)c1
Method in brief: as §2

[9] = compound: ClCC(=O)N1CCc2cc(Cl)c(Cl)cc2C1
Method in brief: as §2

[10] = compound: ClCC(=O)N1CCc2nc(ncc2C1)-c1ccccc1
Method in brief: as §2

[11] = compound: ClCC(=O)N1CCc2nocc2C1
Method in brief: as §2

[12] = compound: ClCC(=O)N1CCc2scc(Br)c2C1
Method in brief: as §2

[13] = compound: ClCC(=O)NC(C1CCCC1)c1cccs1
Method in brief: as §2

[14] = compound: CCC1N(CCc2sccc12)C(=O)CCl
Method in brief: as §2

[15] = compound: CN1c2ccccc2C(CS1(=O)=O)NC(=O)CCl
Method in brief: as §2

[16] = compound: Cl.ClCC(=O)N1CCc2ncncc2C1
Method in brief: as §2

[17] = compound: Cl.Cn1ncc2C(CCCc12)NC(=O)CCl
Method in brief: as §2

[18] = compound: ClCC(=O)NC1CCOc2ccccc12
Method in brief: as §2

[19] = compound: ClCC(=O)NC1CCCc2ccccc12
Method in brief: as §1

[20] = compound: ClCC(=O)N[C@@H]1CCCc2ccccc12
Method in brief: as §1

Measured: log2 ratio of Biotin-Ahx-Ub-VS probe labelling

USP28 (UniProt Q96RU2)
Chain of UniProt Q96RU2 (Q96RU2 whole entry): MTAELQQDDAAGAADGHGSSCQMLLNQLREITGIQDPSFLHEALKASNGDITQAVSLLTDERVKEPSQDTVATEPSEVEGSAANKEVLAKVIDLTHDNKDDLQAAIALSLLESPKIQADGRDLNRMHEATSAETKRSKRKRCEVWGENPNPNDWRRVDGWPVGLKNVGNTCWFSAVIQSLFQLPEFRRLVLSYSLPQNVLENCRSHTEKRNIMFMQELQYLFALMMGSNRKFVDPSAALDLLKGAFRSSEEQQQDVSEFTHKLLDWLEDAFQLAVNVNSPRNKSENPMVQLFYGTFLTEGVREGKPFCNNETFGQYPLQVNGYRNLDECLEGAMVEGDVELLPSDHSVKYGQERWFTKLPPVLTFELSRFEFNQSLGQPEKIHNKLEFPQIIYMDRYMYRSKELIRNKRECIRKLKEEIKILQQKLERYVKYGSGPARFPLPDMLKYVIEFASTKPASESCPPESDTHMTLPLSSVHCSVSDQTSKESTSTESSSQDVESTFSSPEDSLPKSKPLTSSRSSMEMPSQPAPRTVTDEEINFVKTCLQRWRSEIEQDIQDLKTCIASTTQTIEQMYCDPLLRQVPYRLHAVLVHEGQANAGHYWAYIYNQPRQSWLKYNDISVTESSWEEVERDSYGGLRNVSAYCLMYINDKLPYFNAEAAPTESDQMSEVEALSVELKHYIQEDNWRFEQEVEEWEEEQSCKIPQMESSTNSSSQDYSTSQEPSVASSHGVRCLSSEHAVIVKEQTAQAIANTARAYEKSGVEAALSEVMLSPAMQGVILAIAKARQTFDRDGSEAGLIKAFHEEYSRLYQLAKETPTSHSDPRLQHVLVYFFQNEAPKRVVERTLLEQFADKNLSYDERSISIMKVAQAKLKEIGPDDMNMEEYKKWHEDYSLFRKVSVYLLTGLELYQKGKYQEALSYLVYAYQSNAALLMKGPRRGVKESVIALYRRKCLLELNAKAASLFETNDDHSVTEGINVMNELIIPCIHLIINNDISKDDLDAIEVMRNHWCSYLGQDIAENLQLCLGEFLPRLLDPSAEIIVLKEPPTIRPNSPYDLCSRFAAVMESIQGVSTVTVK
active: [9]; compound concentration: 200uM -1.71 | [12]; compound concentration: 200uM -1.28
inactive: [1]; compound concentration: 3.13uM -0.065 | [1]; compound concentration: 6.25uM 0.0299 | [1]; compound concentration: 12.5uM -0.143 | [1]; compound concentration: 25uM -0.24 | [1]; compound concentration: 50uM -0.318 | [1]; compound concentration: 100uM -0.618 | [1]; compound concentration: 200uM -0.996 | [2]; compound concentration: 50uM -0.146 | [2]; compound concentration: 200uM -0.945 | [3]; compound concentration: 50uM -0.218 | [3]; compound concentration: 200uM -0.719 | [4]; compound concentration: 50uM -0.197 | [4]; compound concentration: 200uM -0.68 | [5]; compound concentration: 50uM -0.572 | [5]; compound concentration: 200uM -0.911 | [6]; compound concentration: 50uM -0.195 | [6]; compound concentration: 200uM -0.692 | [7]; compound concentration: 50uM -0.172 | [7]; compound concentration: 200uM -0.467 | [8]; compound concentration: 50uM -0.253 | [8]; compound concentration: 200uM -0.826 | [9]; compound concentration: 50uM -0.496 | [10]; compound concentration: 50uM -0.15 | [10]; compound concentration: 200uM -0.716 | [11]; compound concentration: 50uM -0.192 | [11]; compound concentration: 200uM -0.624 | [12]; compound concentration: 50uM -0.468 | [13]; compound concentration: 50uM -0.0425 | [13]; compound concentration: 200uM -0.313

VCPIP1 (UniProt Q96JH7)
Chain of UniProt Q96JH7 (Q96JH7 whole entry): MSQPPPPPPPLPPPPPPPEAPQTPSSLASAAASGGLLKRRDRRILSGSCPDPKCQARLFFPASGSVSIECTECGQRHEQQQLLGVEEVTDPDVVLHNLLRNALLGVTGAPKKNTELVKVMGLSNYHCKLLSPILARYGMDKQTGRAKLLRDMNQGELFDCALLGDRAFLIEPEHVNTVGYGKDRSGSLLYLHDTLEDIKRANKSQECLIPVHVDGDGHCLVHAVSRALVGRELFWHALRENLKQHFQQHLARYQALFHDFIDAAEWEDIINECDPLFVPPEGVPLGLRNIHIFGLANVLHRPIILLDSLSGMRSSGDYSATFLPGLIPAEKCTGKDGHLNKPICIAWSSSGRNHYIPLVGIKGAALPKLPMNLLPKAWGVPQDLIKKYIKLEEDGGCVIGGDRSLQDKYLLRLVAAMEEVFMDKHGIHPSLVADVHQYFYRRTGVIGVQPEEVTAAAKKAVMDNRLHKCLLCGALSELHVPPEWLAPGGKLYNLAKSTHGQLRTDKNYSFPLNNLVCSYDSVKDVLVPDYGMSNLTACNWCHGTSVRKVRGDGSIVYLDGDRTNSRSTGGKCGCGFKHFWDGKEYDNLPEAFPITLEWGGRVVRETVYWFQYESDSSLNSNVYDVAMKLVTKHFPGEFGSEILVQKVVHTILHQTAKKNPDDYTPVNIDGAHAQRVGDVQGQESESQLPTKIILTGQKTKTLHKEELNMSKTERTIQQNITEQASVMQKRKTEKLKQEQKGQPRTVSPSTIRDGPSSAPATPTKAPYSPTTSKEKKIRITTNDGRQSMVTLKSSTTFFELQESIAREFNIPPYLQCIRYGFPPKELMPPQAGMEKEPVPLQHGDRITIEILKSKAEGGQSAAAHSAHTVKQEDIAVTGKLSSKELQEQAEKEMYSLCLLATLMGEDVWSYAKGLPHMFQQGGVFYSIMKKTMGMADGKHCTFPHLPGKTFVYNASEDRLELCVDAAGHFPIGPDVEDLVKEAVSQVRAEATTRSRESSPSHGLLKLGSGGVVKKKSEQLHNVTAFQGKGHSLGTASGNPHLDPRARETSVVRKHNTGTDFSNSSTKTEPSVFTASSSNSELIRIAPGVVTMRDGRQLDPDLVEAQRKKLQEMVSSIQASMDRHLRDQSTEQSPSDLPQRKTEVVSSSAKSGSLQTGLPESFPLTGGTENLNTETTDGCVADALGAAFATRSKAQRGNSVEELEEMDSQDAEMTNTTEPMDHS
active: [15]; compound concentration: 200uM -1.25 | [19]; compound concentration: 200uM -1.18 | [20]; compound concentration: 200uM -1.11 | [5]; compound concentration: 200uM -1.2 | [8]; compound concentration: 200uM -1.11
inactive: [14]; compound concentration: 50uM -0.0812 | [14]; compound concentration: 200uM -0.216 | [15]; compound concentration: 50uM -0.772 | [16]; compound concentration: 50uM -0.0798 | [16]; compound concentration: 200uM -0.257 | [17]; compound concentration: 50uM -0.273 | [17]; compound concentration: 200uM -0.459 | [18]; compound concentration: 50uM -0.59 | [18]; compound concentration: 200uM -0.809 | [19]; compound concentration: 0.78uM -0.0601 | [19]; compound concentration: 1.56uM -0.043 | [19]; compound concentration: 3.13uM -0.312 | [19]; compound concentration: 6.25uM -0.126 | [19]; compound concentration: 12.5uM -0.217 | [19]; compound concentration: 25uM -0.282 | [19]; compound concentration: 50uM -0.514 | [19]; compound concentration: 100uM -0.706 | [20]; compound concentration: 0.78uM -0.284 | [20]; compound concentration: 1.56uM -0.221 | [20]; compound concentration: 3.13uM -0.211 | [20]; compound concentration: 6.25uM -0.266 | [20]; compound concentration: 12.5uM -0.486 | [20]; compound concentration: 25uM -0.463 | [20]; compound concentration: 50uM -0.588 | [20]; compound concentration: 100uM -0.763 | [1]; compound concentration: 0.78uM -0.0679 | [1]; compound concentration: 1.56uM -0.261 | [1]; compound concentration: 3.13uM -0.266 | [1]; compound concentration: 6.25uM -0.105 | [1]; compound concentration: 12.5uM -0.162 | [1]; compound concentration: 25uM -0.176 | [1]; compound concentration: 50uM -0.258 | [1]; compound concentration: 100uM -0.566 | [1]; compound concentration: 200uM -0.808 | [2]; compound concentration: 50uM -0.123 | [2]; compound concentration: 200uM -0.724 | [3]; compound concentration: 50uM -0.514 | [3]; compound concentration: 200uM -0.602 | [4]; compound concentration: 50uM -0.446 | [4]; compound concentration: 200uM -0.887 | [5]; compound concentration: 50uM -0.755 | [6]; compound concentration: 50uM -0.563 | [6]; compound concentration: 200uM -0.709 | [7]; compound concentration: 50uM -0.548 | [7]; compound concentration: 200uM -0.854 | [8]; compound concentration: 50uM -0.299 | [9]; compound concentration: 50uM -0.374 | [9]; compound concentration: 200uM -0.407 | [10]; compound concentration: 50uM -0.105 | [10]; compound concentration: 200uM -0.284 | [11]; compound concentration: 50uM -0.319 | [11]; compound concentration: 200uM -0.484 | [12]; compound concentration: 50uM -0.213 | [12]; compound concentration: 200uM -0.677 | [13]; compound concentration: 50uM -0.515 | [13]; compound concentration: 200uM -0.426
